In PubChem BioAssay:
Entries with a potency or affinity are not part of this list. Records with an inconclusive call do not appear. Calls of active or inactive are those of the source. Unless noted, how the calls were made is not given here.

Legend:
[1] = viability loss in HepG2 hepatoma cells – cell-based, cherry-picks, set 2, cytotoxicity control, dose response (AID 687002;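 active means a dose-response fit showing signal loss, with half-maximal concentration no higher than twice the top tested dose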)
[2] = viability loss in HeLa cells – cell-based, ATP luminescence, cherry-pick samples, cytotoxicity control, dose response (AID 687004;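 active means a fitted half-maximal concentration no higher than twice the top valid tested dose, with signal falling as cells die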;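 further: 0% = neutral control median and -100% = staurosporine 10 µM control median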)
[3] = PAX8 transcriptional activity inhibition in RMG-I – RMG-I cells, luciferase, cherry-pick, dose response (AID 687027;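 active means every replicate test run called active, with the signal dropping as expected and potency within twice the top valid dose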)
[4] = RMG-1 ovarian cancer cell viability loss – cherry-pick, dose response (AID 687029;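 active means signal drop whose fitted half-maximal concentration is at most twice the top valid dose, in every test run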;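 further: cells exposed to compound for 96 hours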)
[5] = IOSE-T80 viability loss, PAX8-independent line – cell-based, cherry-pick, selectivity assay for PAX8 inhibitor project, dose response (AID 687032;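 active means fitted half-maximal concentration for viability loss no higher than twice the top valid dose, in every repeat run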;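 further: cells exposed to compound for 96 h before reading; 0% = neutral control wells and -100% = 2 µM mitoxantrone kill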)
[6] = CMV-driven luciferase expression suppression in HEK293 – cell-based, luminescence, dry powder, counter-screen for Pax8 inhibitor project, dose response (AID 743020;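 active means signal-lowering compounds whose fitted half-maximal concentration is at or below twice the top tested dose in every run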;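 further: HEK293 cells stably expressing the CMV luciferase reporter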)
[7] = general cell-killing toxicity readout – plate reader, dry powder samples, cytotoxicity control for PAX8 inhibitor project, dose response (AID 743021)
[8] = IGROV1 cell killing – plate reader, dry powder samples, PAX8 inhibitor project, dose response (AID 743043);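 further: more negative means fewer viable cells or more cytotoxicity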
[9] = OVCAR-3 cell viability loss – plate reader, dry powder samples, PAX8 inhibitor project, dose response (AID 743044); details: max activity: at 35 µM, hits give low values unless noted
[10] = toxicity toward immortalized ovarian surface epithelium – cell-based, plate reader, dry powder samples, cytotoxicity control for PAX8 inhibitor project, dose response (AID 743045);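 further: 0% = neutral control median and -100% = positive control median; more negative values mean more cell killing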
[11] = OVCAR8 cell viability loss – plate reader, dry powder samples, PAX8 project, dose response (AID 743197)
[12] = A2780 cell killing – plate reader, dry powder samples, cytotoxicity control, dose response (AID 743046);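 further: 0% = neutral control wells and -100% = cytotoxic reference compound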

CCOC(=O)NC(=S)Nc1ccc(C(C)(C)C)cc1
inactive: outcome [1] | outcome [2]

CC=Cc1ccc2n(c1=O)C[C@@H]1[C@@H](CO)[C@H](C(=O)N3CCc4ccccc4C3)N(C(=O)C3CC3)[C@H]21 (mixture of isomers)
inactive: outcome [1] | outcome [2]

Cc1ccc(NC(=O)NC(=O)COc2ccc(Cl)cc2Cl)c(C)c1
inactive: outcome [3] | outcome [4] | outcome [5] | outcome [6] | outcome [7]

O=C(CCCC(=O)OCC(Cl)=C(Cl)Cl)Nc1ccc(F)cc1
inactive: outcome [3] | outcome [4] | outcome [5] | outcome [6] | outcome [7]

CCCCCCCCC(=O)NCCOc1ccccc1
inactive: outcome [3] | outcome [4] | outcome [5] | outcome [6] | outcome [7]

Cc1c(C(=O)NC(=S)Nc2ccccc2N2CCCC2)cccc1[N+](=O)[O-]
inactive: outcome [1] | outcome [2]

COc1ccc(CN2C(=O)C(CC(=O)NCCCCc3ccccc3)CC(C(=O)N3CCOCC3)=C2C)cc1 (centres undefined)
inactive: outcome [3] | outcome [4] | outcome [5] | outcome [6] | outcome [7]

COCCNC(=O)C/C(C)=N/NC(=O)C(=O)NC1CCCCC1
inactive: outcome [3] | outcome [4] | outcome [5] | outcome [6] | outcome [7]

Cc1c(Cl)cccc1NC(=S)NCCc1ccc(Cl)cc1
inactive: outcome [1] | outcome [2]

COC(=O)C1=C(C)N(Cc2ccc(Cl)cc2)C(=S)NC1c1ccc(OC)cc1 (centres undefined)
inactive: outcome [1] | outcome [2]

CCCCNC(=O)/C(=C/c1ccccc1)NC(C)=O
inactive: outcome [3] | outcome [4] | outcome [5] | outcome [6] | outcome [7]

O=[N+]([O-])c1cccnc1S(=O)(=O)c1ccccc1
inactive: activity change, negative = inhibition [3] -21.1% [at 8 µM]

O=C(O)CCCNC(=O)C(c1ccccc1)c1ccccc1
inactive: outcome [3] | outcome [4] | outcome [5] | outcome [6] | outcome [7]

Cc1ccc(NC(=S)N(CCCN2CCOCC2)Cc2ccccn2)cc1
inactive: outcome [3] | outcome [4] | outcome [5] | outcome [6]

CCOc1ccc2ccccc2c1/C=N\NC(=O)OC
inactive: outcome [3] | outcome [4]

Cc1ccccc1Cn1cnc2ccccc2c1=O
inactive: outcome [3] | outcome [4] | outcome [5] | outcome [6] | outcome [7]

C[C@H](CO)N1C[C@H](C)[C@@H](CN(C)S(=O)(=O)c2cn(C)cn2)Oc2c(NC(=O)Nc3ccccc3)cccc2C1=O
inactive: outcome [1] | outcome [2]

O=C1/C(=C\c2ccco2)SC(=S)N1c1ccc(O)cc1
inactive: outcome [3] | outcome [4] | outcome [5] | outcome [6] | outcome [7]

COC(=O)C1=C(C)N(Cc2ccc(F)cc2)C(=S)NC1c1cccc(F)c1 (centres undefined)
inactive: outcome [1] | outcome [2]

O=C(CSc1ncccc1-c1nc2ccccc2[nH]1)N1CCc2ccccc21
inactive: outcome [3]

COC(=O)CN1C(=S)N(C)C(=O)C1CC(=O)Nc1ccccc1 (centres undefined)
inactive: outcome [3] | outcome [4] | outcome [5] | outcome [6] | outcome [7]

Cn1cc(/C=C(\C(=O)O)C(C(=O)O)=C2CCCCC2)c2ccccc21
inactive: outcome [3] | outcome [4] | outcome [5] | outcome [6] | outcome [7]

Cc1csc(NC(=O)C(C)Oc2ccc(Br)cc2)n1 (centres undefined)
inactive: outcome [3] | outcome [4] | outcome [5] | outcome [6] | outcome [7]

COC(=O)C1=C(C)N(C)C(=S)NC1c1ccccc1 (centres undefined)
inactive: outcome [1] | outcome [2]

O=C(c1cccs1)N1C[C@H](O)[C@@H](n2cc(C3CC3)nn2)C[C@@H]1c1ccccc1
inactive: outcome [3] | outcome [4] | outcome [5] | outcome [6] | outcome [7]

c1ccc(COc2ccc(OCCN3CCCCC3)cc2)cc1
inactive: outcome [3] | outcome [4] | outcome [5] | outcome [6] | outcome [7]

O=C(c1ccc2c(c1)OCO2)N1CCN(c2ccc(C(F)(F)F)cn2)CC1
inactive: outcome [3] | outcome [4] | outcome [5] | outcome [6] | outcome [7]

S=C(Nc1cccc(Cl)c1)Nc1ccccc1Oc1ccccc1
inactive: outcome [1] | outcome [2]

O=C(NC(=S)NCC1COc2ccccc2O1)c1ccc(Cl)cc1 (centres undefined)
inactive: outcome [1] | outcome [2]

N/C(=N\OS(=O)(=O)c1cccc([N+](=O)[O-])c1)c1ccncc1
inactive: outcome [3] | outcome [4] | outcome [5] | outcome [6] | outcome [7]

COC(=O)C1=C(C)N(Cc2ccc(Cl)cc2)C(=S)NC1c1cccc(F)c1 (centres undefined)
inactive: outcome [1] | outcome [2]

C[C@H]1CCCCO[C@@H](CN(C)Cc2ccncc2)[C@@H](C)CN([C@@H](C)CO)C(=O)c2cc(NC(=O)Nc3ccccc3)ccc2O1
inactive: outcome [1] | outcome [2]

CC1CCCC(NC(=O)COC(=O)c2ccccc2Sc2ccccc2C#N)C1C (centres undefined)
inactive: outcome [3] | outcome [4] | outcome [5] | outcome [6] | outcome [7]

C[C@@H]1CN([C@@H](C)CO)C(=O)c2cc(NC(=O)Nc3ccccc3)ccc2O[C@@H](C)CCCCO[C@H]1CN(C)Cc1ccc(Cl)c(Cl)c1
inactive: outcome [3] | outcome [4] | outcome [5] | outcome [6] | outcome [7] | outcome [8] | max activity [9] -10.5% [at 8 µM, hits give low values] | outcome [10] | outcome [11]

COc1ccc(-c2cn(CC[C@H]3CC[C@@H](NC(=O)Cc4ccccn4)[C@@H](CO)O3)nn2)cc1
inactive: outcome [3] | outcome [4] | outcome [5] | outcome [6] | outcome [7] | outcome [8] | max activity [9] -22.3% [at 4.2 µM, hits give low values] | outcome [10]

O=C(Cc1ccccn1)NCC[C@@H]1CC[C@H](NC(=O)Nc2ccc(C(F)(F)F)cc2)[C@@H](CO)O1
inactive: outcome [3] | outcome [4] | outcome [5] | outcome [6] | outcome [7] | outcome [8] | max activity [9] -10.6% [at 16 µM, hits give low values] | outcome [10] | outcome [12] | outcome [11]

C[C@@H]1CN([C@H](C)CO)C(=O)c2cccc(NC(=O)Nc3ccc(C(F)(F)F)cc3)c2O[C@H]1CN(C)CC1CC1
inactive: outcome [3] | outcome [4] | outcome [5] | outcome [6] | outcome [7] | outcome [8] | max activity [9] -14% [at 0.26 µM, hits give low values] | outcome [10] | outcome [12] | outcome [11]

C[C@H]1CCCCO[C@@H](CN(C)Cc2ccc(C(=O)O)cc2)[C@@H](C)CN([C@@H](C)CO)C(=O)c2cc(NS(=O)(=O)c3ccc(Cl)cc3)ccc2O1
inactive: outcome [3] | outcome [4] | outcome [5] | outcome [6] | outcome [7] | outcome [8] | max activity [9] 4.48% | outcome [10] | outcome [12] | outcome [11]
